# Source: ChEMBL document CHEMBL3433997, “St. Jude Leishmania screening dataset” (2016)
# Biological target: Hexose transporter 1 (Plasmodium falciparum) (UniProt O97467)
# Test: ST_JUDE_LEISH: Cytotoxicity at 2uM final concentration against transgenic Leishmania Mexicana promastigotes LmPfHT that are glucose transport deficient and complemented with the Plasmodium falciparum hexose transporter. Activity is measured by DNA content using SYBR green in vitro
# Assay type: functional
row,Structure (SMILES),inhibition
1,COc1ccc2ncc(F)c(CCN3CC[C@@H](CNCc4ccc5c(c4C)OCCO5)C3)c2n1,35.3%
2,c1ccc(-c2n[nH]cc2Nc2ccnc3ccccc23)nc1,3.76%
3,CCOc1cc(Cc2cnc(N)nc2N)ccc1OC,0.12%
4,O=C(Nc1cccc(OC2CCN(Cc3ccccc3)CC2)c1)c1ccc(Cl)c(Cl)c1,1.85%
5,CCCC(C)Nc1nc(C)cc(N[C@@H](Cc2ccccc2)C(=O)Nc2ccccc2)n1 (stereo partly specified),3.18%
6,Nc1cc(-c2ccc3ccccc3c2)nc2ccccc12,26.8%
7,c1ccc(Oc2ccc(Nc3ccnc4cc(-c5cccc(CNCCN6CCOCC6)c5)ccc34)cc2)cc1,-0.08%
8,CCN(CCCN1CCCCC1)c1cc(C)nc(Nc2ccc(C)c(F)c2)n1,5.06%
9,O=C(Nc1cccc(C(F)(F)F)c1)c1cccc(S(=O)(=O)NCC2CCCN(Cc3ccccc3)C2)c1 (stereo unspecified),1.75%
10,C=CCc1cc(Cc2cnc(N)nc2N)cc(CCC)c1OC,12.5%
11,Cc1ccc(C(=O)NC2C(=O)NC2c2ccccc2)c(C)c1 (stereo unspecified),4.84%
12,CC[C@H](NC(=O)c1c(CC2CCN(CC(C)=O)CC2)c(-c2ccccc2)nc2ccccc12)c1ccccc1,3.28%
13,O=C(/C=C/c1ccc(Cl)c(Cl)c1)NCCCCCN1CCC(NC(=O)Nc2ccc(Cl)c(Cl)c2)CC1,-0.03%
14,CCS(=O)(=O)c1ccc(/C(=N/OC)c2ccc[nH]2)cc1,0.06%
15,CCc1cn2c3c(cc(C(=O)N[C@@H](Cc4ccccc4)[C@H](O)CNC(C)(C)CCCC(C)C)cc13)N(C)S(=O)(=O)C2,2.22%
16,CN(C)CCN(C)Cc1ccc(-c2ccc(NC(=O)c3ccc(Cl)cc3)cc2)cc1,11.3%
